Results filed as inconclusive are left out. Calls of active or inactive are those of the source. Unless noted, calls come from the whole dose curve; as a rule, active = well fitted curve in the direction sought with a large enough effect in the repeat runs; inconclusive = weak or mixed curves; inactive = no such curve, though single readings can be large; an effect the other way counts as inactive or inconclusive.
Key:
[1] = target: Aryl hydrocarbon receptor (Homo sapiens) (UniProt P35869); test: qHTS assay to identify small molecule that activate the aryl hydrocarbon receptor (AhR) signaling pathway (AID 743085);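 note: HG2L7.5c1 human HepG2 liver cells with stably integrated DRE-driven firefly reporter; series mostly up to about 70 µM; nearly all actives have a fitted effect of over 15% in size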
Aryl hydrocarbon receptor (Homo sapiens), sequence (P35869 whole entry, looked up): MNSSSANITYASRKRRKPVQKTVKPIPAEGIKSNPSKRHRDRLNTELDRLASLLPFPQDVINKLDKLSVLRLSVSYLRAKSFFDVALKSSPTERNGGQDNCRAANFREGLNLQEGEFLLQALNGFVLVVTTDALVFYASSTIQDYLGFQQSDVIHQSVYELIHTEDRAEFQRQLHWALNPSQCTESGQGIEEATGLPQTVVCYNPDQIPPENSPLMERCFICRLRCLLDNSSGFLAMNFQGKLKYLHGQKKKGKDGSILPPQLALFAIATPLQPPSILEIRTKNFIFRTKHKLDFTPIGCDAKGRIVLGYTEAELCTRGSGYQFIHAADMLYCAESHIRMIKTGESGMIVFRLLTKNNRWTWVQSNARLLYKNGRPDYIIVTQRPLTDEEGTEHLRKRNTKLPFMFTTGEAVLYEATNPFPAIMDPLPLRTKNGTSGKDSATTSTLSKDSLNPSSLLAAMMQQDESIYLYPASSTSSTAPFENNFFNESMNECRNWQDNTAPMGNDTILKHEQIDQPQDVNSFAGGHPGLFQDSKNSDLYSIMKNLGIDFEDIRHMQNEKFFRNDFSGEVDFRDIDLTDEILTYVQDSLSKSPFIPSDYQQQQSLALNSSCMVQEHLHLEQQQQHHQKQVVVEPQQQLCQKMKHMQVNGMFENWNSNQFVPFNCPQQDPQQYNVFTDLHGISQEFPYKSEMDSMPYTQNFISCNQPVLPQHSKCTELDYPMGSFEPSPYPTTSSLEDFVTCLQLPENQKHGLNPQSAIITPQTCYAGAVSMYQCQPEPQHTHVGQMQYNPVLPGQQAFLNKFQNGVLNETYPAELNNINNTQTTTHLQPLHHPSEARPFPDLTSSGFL
How it was run: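 Steps: seed HepG2-AhR-luc cells; allow 5 h at 37C; pin-transfer test compound or vehicle; incubate 24 h at 37C; add viability dye (30 min, 37C) and read fluorescence; add luciferase substrate (30 min, RT) and read luminescence.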

[2] = qHTS assay to identify small molecule that activate the aryl hydrocarbon receptor (AhR) signaling pathway - cell viability counter screen (AID 743086);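 note: HepG2 liver cells carrying the AhR DRE luciferase reporter; series mostly up to about 70 µM; nearly all actives have a fitted effect of over 45% in size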
How it was run: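 HepG2-AhR-luc (HG2L7.5c1) cells, 4000/well, were preincubated 5 h at 37C, exposed to compound in qHTS format for 24 hr at 37C, then given CellTiter-Fluor for 30 min; viability was read as fluorescence in the reporter wells.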

[3] = target: Peroxisome proliferator-activated receptor gamma (Homo sapiens) (UniProt P37231); test: qHTS assay to identify small molecule agonists of the peroxisome proliferator-activated receptor gamma (PPARg) signaling pathway (AID 743094; active = well fitted activation curve with a large enough effect in the signal ratio in the repeat runs, not every such curve was filed as active; the % refers to the signal ratio)
Peroxisome proliferator-activated receptor gamma (Homo sapiens), sequence (P37231 whole entry, looked up): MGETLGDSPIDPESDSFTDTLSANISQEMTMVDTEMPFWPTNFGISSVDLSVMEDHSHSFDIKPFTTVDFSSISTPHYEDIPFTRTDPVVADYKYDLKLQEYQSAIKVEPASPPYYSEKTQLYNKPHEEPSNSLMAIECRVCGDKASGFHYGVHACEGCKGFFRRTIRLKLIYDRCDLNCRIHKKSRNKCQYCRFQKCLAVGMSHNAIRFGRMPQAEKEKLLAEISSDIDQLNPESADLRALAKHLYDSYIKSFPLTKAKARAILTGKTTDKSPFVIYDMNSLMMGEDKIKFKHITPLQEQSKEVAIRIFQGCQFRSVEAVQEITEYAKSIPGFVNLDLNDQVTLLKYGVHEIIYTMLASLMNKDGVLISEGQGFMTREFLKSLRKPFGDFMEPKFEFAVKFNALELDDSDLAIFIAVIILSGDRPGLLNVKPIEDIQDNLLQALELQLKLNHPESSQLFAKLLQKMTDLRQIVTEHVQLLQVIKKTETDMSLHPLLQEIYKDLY
How it was run: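 Agonism was assessed in a beta-lactamase reporter system, HEK293H cells with a stably integrated UAS-bla construct under PPARg control; the 17 h treatment at 37C preceded a 1 h room-temperature FRET substrate read.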

[4] = qHTS assay to identify small molecule antagonists of the peroxisome proliferator-activated receptor gamma (PPARg) signaling pathway - cell viability counter screen (AID 743194); settings: Potency: co-treated with 50 nM rosiglitazone; note: nearly all actives have a fitted effect of over 55% in size
How it was run: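 PPARg-UAS-bla HEK293H cells were plated, rested 5 h at 37 C, then treated with compounds plus rosiglitazone (50 nM final) for 17 h at 37 C; viability was then read by CellTiter-Glo luminescence after 30 min at room temperature.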

[5] = qHTS assay for small molecule agonists of the antioxidant response element (ARE) signaling pathway (AID 743202; active = well fitted activation curve with a large enough effect in the signal ratio in the repeat runs, not every such curve was filed as active; the % refers to the signal ratio)
How it was run: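 Following a 16 h, 37 C exposure of reporter HepG2 cells (ARE-driven beta-lactamase, 2,000 cells/well) to compounds, FRET substrate was applied for 2 h at room temperature and fluorescence intensity recorded.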

[6] = qHTS assay for small molecule agonists of the antioxidant response element (ARE) signaling pathway - cell viability counter screen (AID 743203; calls by dose curve; note: nearly all actives have a fitted effect of over 55% in size)
How it was run: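 ATP content via CellTiter-Glo luminescence served as the viability measure. Cells: ARE-bla HepG2, 2,000 per well. Exposure: 16 hrs, 37C/5% CO2.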

[7] = qHTS assay for small molecule activators of the heat shock response signaling pathway - cell viability counter screen (AID 743209); note: nearly all actives have a fitted effect of over 50% in size
How it was run: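 Compounds dissolved in DMSO were added to overnight-plated HSE-bla HeLa cells and left 5 h at 37 C. Cell viability was quantified by luminescence using CellTiter-Glo.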

[8] = qHTS assay for small molecule activators of the heat shock response signaling pathway (AID 743210; active = well fitted activation curve with a large enough effect in the signal ratio in the repeat runs, with a control signal flat, not every such curve was filed as active; the % refers to the signal ratio; note: series mostly up to about 63 µM)
How it was run: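 Heat shock element–beta-lactamase HeLa reporter cells; qHTS with compounds for 5 h at 37 C; detection by FRET substrate fluorescence after 2.5 h at RT.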

[9] = qHTS assay to identify small molecule agonists of the peroxisome proliferator-activated receptor delta (PPARd) signaling pathway - cell viability counter screen (AID 743211); note: nearly all actives have a fitted effect of over 55% in size
How it was run: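 Viability of GeneBLAzer PPARd UAS-bla HEK293H cells was assessed after 17 h compound incubation at 37C, using CellTiter-Glo reagent added after the reporter read and luminescence recorded 30 min later.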

[10] = qHTS assay to identify small molecule antagonists of the peroxisome proliferator-activated receptor delta (PPARd) signaling pathway - cell viability counter screen (AID 743213); note: nearly all actives have a fitted effect of over 50% in size
How it was run: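 PPARd-bla HEK293H cells (3000/well) got compound plus 300 nM L165041 agonist for 17 h at 37 C. Viability in the same wells came from CellTiter-Glo luminescence after 30 min at room temperature.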

[11] = target: Bile acid receptor (Homo sapiens) (UniProt Q96RI1); test: qHTS assay to identify small molecule antagonists of the farnesoid-X-receptor (FXR) signaling pathway (AID 743217; active = well fitted inhibition curve with a large enough effect in the signal ratio in the repeat runs, not every such curve was filed as active; the % refers to the signal ratio)
Bile acid receptor (Homo sapiens), sequence (Q96RI1 whole entry, looked up): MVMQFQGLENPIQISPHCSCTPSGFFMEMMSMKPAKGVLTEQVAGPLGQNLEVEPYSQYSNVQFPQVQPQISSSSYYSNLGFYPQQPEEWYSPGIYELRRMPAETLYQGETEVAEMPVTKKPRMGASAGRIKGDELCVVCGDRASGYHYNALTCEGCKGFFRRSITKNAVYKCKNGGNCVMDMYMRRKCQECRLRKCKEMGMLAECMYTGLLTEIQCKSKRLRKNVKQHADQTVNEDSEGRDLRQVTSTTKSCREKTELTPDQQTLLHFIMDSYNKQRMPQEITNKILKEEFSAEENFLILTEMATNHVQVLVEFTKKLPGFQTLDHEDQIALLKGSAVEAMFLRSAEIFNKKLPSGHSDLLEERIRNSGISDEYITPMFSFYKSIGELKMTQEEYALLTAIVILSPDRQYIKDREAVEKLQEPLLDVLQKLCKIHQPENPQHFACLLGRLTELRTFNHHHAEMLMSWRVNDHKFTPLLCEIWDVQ
How it was run: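 Test compounds are pin-transferred onto FXR-bla HEK 293T cells, then chenodeoxycholic acid is added at 50 uM final. After 16 h at 37 °C, LiveBLAzer B/G substrate is applied for 2 h at room temperature and fluorescence read.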

[12] = qHTS assay to identify small molecule agonists of the farnesoid-X-receptor (FXR) signaling pathway - cell viability counter screen (AID 743218); note: nearly all actives have a fitted effect of over 45% in size
How it was run: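 Quantitative HTS counter screen measuring ATP-based viability via CellTiter-Glo luminescence in HEK 293T cells carrying a UAS-driven beta-lactamase reporter, after 16 h compound exposure at 37 C.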

[13] = target: Bile acid receptor (Homo sapiens) (UniProt Q96RI1); test: qHTS assay to identify small molecule agonists of the farnesoid-X-receptor (FXR) signaling pathway (AID 743220; active = well fitted activation curve with a large enough effect in the signal ratio in the repeat runs, not every such curve was filed as active; the % refers to the signal ratio)
How it was run: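 FXR-UAS-bla HEK 293T cells carrying a UAS-driven beta-lactamase reporter were plated for 5 h at 37C/5% CO2, then exposed to DMSO-dissolved Tox21 10K compounds for 16 h at 37C. A LiveBLAzer B/G FRET substrate was loaded for 2 h at room temperature before fluorescence reading.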

[14] = qHTS assay to identify small molecule antagonists of the farnesoid-X-receptor (FXR) signaling pathway - cell viability counter screen (AID 743221; active = well fitted cell-killing curve with a large enough effect in the repeat runs, not every such curve was filed as active; note: nearly all actives have a fitted effect of over 50% in size)
How it was run: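 Quantitative HTS of the Tox21 10K library run in parallel with the beta-lactamase reporter read. HEK 293T cells carrying a UAS-driven bla reporter got compound and 50 uM CDCA (final) for 16 h; ATP-based luminescence followed.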

[15] = target: Vitamin D3 receptor (Homo sapiens) (UniProt P11473); test: qHTS assay to identify small molecule agonists of the vitamin D receptor (VDR) signaling pathway (AID 743222; calls by dose curve)
Vitamin D3 receptor (Homo sapiens), sequence (P11473 whole entry, looked up): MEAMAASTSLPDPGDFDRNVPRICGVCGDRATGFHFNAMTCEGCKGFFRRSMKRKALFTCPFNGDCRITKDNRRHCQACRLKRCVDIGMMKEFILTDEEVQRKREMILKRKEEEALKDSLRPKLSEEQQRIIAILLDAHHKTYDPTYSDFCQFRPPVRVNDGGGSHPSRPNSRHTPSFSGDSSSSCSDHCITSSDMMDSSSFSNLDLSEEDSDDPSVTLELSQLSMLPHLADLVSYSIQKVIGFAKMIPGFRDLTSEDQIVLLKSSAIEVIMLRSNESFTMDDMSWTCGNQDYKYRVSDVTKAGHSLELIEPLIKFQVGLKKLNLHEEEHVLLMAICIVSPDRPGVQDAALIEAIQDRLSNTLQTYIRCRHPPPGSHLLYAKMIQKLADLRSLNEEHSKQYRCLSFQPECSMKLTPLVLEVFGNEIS
How it was run: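 Tox21 cell reporter format: VDR-bla line, 16 h compound exposure in 5% CO2 at 37C, then fluorescence intensity after 2 h with LiveBLAzer B/G FRET substrate.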

[16] = target: Vitamin D3 receptor (Homo sapiens) (UniProt P11473); test: qHTS assay to identify small molecule antagonists of the vitamin D receptor (VDR) signaling pathway (AID 743223; active = well fitted inhibition curve with a large enough effect in the signal ratio in the repeat runs, not every such curve was filed as active; the % refers to the signal ratio)
How it was run: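 Fluorescence from LiveBLAzer B/G FRET substrate, read after 2 h at room temperature, reflects beta-lactamase reporter activity in VDR-bla cells treated 16 h at 37C with compounds and agonist 1alpha,25-dihydroxyvitamin D3 (3 nM final).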

[17] = target: Peroxisome proliferator-activated receptor delta (Homo sapiens) (UniProt Q03181); test: qHTS assay to identify small molecule agonists of the peroxisome proliferator-activated receptor delta (PPARd) signaling pathway (AID 743212; calls by dose curve)
Peroxisome proliferator-activated receptor delta (Homo sapiens), sequence (Q03181 whole entry, looked up): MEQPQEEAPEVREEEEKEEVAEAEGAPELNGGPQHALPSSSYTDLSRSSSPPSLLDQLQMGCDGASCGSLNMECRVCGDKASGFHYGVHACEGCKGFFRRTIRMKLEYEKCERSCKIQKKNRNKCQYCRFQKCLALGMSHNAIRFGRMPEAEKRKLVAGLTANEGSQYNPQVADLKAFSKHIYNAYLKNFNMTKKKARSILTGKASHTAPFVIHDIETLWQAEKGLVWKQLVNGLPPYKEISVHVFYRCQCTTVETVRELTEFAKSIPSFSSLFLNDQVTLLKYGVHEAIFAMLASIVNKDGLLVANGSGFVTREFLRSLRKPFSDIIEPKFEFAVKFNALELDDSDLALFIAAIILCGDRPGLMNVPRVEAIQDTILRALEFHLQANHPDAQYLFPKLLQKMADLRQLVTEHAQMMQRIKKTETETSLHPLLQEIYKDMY
How it was run: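 Beta-lactamase reporter read by fluorescence (LiveBLAzer B/G FRET, 2 h, room temperature). Test agents, in DMSO, incubated at 37 C with PPARd-bla HEK293H cells.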

[18] = target: Peroxisome proliferator-activated receptor delta (Homo sapiens) (UniProt Q03181); test: qHTS assay to identify small molecule antagonists of the peroxisome proliferator-activated receptor delta (PPARd) signaling pathway (AID 743215; active = well fitted inhibition curve with a large enough effect in the signal ratio in the repeat runs, not every such curve was filed as active; the % refers to the signal ratio;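 note: cells stimulated with agonist L165041 at 300 nM final during compound exposure; series mostly up to about 62 µM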)
How it was run: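 Here, a reporter line (HEK293H, beta-lactamase under a UAS) measures PPARd signaling. Compounds are tested against agonist L165041 at 300 nM final concentration over 17 h at 37 C, with fluorescence read after substrate.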

[19] = qHTS assay to identify small molecule agonists of the vitamin D receptor (VDR) signaling pathway - cell viability counter screen (AID 743224); note: series mostly up to about 63 µM; nearly all actives have a fitted effect of over 50% in size
How it was run: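 CellTiter-Glo viability readout on VDR-bla cells, measured after 16 h of compound treatment at 37C in the same wells.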

[20] = target: Peroxisome proliferator-activated receptor gamma (Homo sapiens) (UniProt P37231); test: qHTS assay to identify small molecule antagonists of the peroxisome proliferator-activated receptor gamma (PPARg) signaling pathway (AID 743191; calls by dose curve; note: series mostly up to about 63 µM; nearly all actives have a fitted effect of over 30% in size)
How it was run: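 GeneBLAzer PPARg UAS-bla HEK293H cells carrying a UAS-driven beta-lactamase reporter were plated at 3000 cells/well, preincubated 5 h at 37C, then given compound for 17 h at 37C; LiveBLAzer B/G FRET substrate was read after 1 h at room temperature.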
% is set by controls: 0 for no effect and ±100 for the full control effect.

CCCCC1C(=O)NC(=O)N(C2CCCCC2)C1=O (centres undefined)
inactive: Potency [1] | Potency [2] | Potency [3] | Potency [4] | Potency [5] | Potency [6] | Potency [7] | Potency [8] | Potency [9] | Potency [10] | Potency [11] | Potency [12] | outcome [13] | Potency [14] | outcome [15] | Potency [16]

CC(O)CN1CCN(CC(=O)[O-])CCN(CC(=O)[O-])CCN(CC(=O)[O-])CC1.[Gd+3] (centres undefined)
inactive: Potency [1] | Potency [2] | Potency [3] | Potency [4] | Potency [5] | Potency [6] | Potency [7] | Potency [8] | Potency [9] | outcome [17] | Potency [10] | Potency [18] | Potency [11] | Potency [12] | outcome [13] | Potency [14] | outcome [15] | Potency [16] | Potency [19]

CCCCCCCCCCCCN=C(N)N
inactive: activation [1] -0.0242% [at 3.79 µM] | viability change, negative = cytotoxic [2] -4.27% [at 3.79 µM] | activation [3] 0.522% [at 3.17 µM] | ratio activity, negative = inhibition [20] -16.9% [at 2.7 µM] | viability change, negative = cytotoxic [6] -8.9% [at 3.74 µM] | activity change, negative = cytotoxicity [7] -18.4% [at 2.7 µM] | activity change, negative = cytotoxicity [9] -26.8% [at 2.7 µM] | activation [17] 6.16% [at 2.7 µM] | viability change, negative = cytotoxic [10] -15.8% [at 2.83 µM] | activity change, negative = cytotoxicity [14] -27.4% [at 2.69 µM] | activation [15] -0.533% [at 2.71 µM] | activity change, negative = inhibition [16] 3.88% [at 3.11 µM]

O=C1NC(=O)C(=O)C(=O)N1
inactive: Potency [1] | Potency [2] | Potency [3] | Potency [4] | Potency [5] | Potency [6] | Potency [7] | Potency [9] | Potency [10] | Potency [18] | Potency [11] | Potency [12] | outcome [13] | Potency [14] | outcome [15] | Potency [16] | Potency [19]

C=C(C)C(=O)OCCCCOC(=O)C(=C)C
inactive: Potency [1] | Potency [2] | Potency [3] | Potency [4] | Potency [5] | Potency [6] | Potency [7] | Potency [8] | Potency [9] | outcome [17] | Potency [10] | Potency [12] | Potency [14] | outcome [15] | Potency [19]

CC(C)(C#N)C(C)(C)C#N
inactive: Potency [1] | Potency [2] | Potency [3] | Potency [4] | Potency [5] | Potency [6] | Potency [7] | Potency [8] | Potency [9] | outcome [17] | Potency [18] | Potency [11] | Potency [12] | outcome [13] | Potency [14] | Potency [19]

SCc1ccccc1
inactive: Potency [1] | Potency [2] | Potency [3] | Potency [4] | Potency [5] | Potency [6] | Potency [7] | Potency [8] | Potency [9] | outcome [17] | Potency [10] | Potency [11] | Potency [12] | outcome [13] | Potency [14] | outcome [15] | Potency [16]

COC(=O)Cc1ccccc1
inactive: Potency [1] | Potency [2] | Potency [3] | Potency [5] | Potency [6] | Potency [7] | Potency [8] | Potency [9] | outcome [17] | Potency [10] | Potency [12] | Potency [14] | outcome [15] | Potency [19]

CCOC(=O)NC(O)C(Cl)(Cl)Cl (centres undefined)
inactive: Potency [1] | Potency [2] | Potency [3] | Potency [4] | Potency [5] | Potency [6] | Potency [8] | Potency [9] | Potency [10] | Potency [11] | Potency [12] | outcome [13] | Potency [14] | outcome [15]

COc1cc(CC(C)N)c(OC)cc1Br (centres undefined)
inactive: Potency [1] | Potency [2] | Potency [3] | Potency [4] | Potency [6] | Potency [7] | Potency [8] | outcome [17] | Potency [18] | Potency [12] | Potency [14] | Potency [19]

CCCBr
inactive: Potency [1] | Potency [2] | Potency [3] | Potency [4] | Potency [5] | Potency [6] | Potency [7] | Potency [8] | Potency [9] | Potency [10] | Potency [11] | Potency [12] | outcome [13] | Potency [14] | outcome [15] | Potency [16]

C=CC(=O)NC(C)(C)CC(C)=O
inactive: Potency [1] | Potency [2] | Potency [3] | Potency [4] | Potency [5] | Potency [6] | Potency [7] | Potency [8] | Potency [9] | outcome [17] | Potency [10] | Potency [12] | Potency [14] | outcome [15] | Potency [16] | Potency [19]

Reference: PubChem BioAssay (Tox21)
